Results reported in PubChem BioAssay (NCI).
This is part of a sample that, as a whole, favours compounds with a hit. Of some 83,000 tested, about 20% had one in any assay.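 Step 1: grow cells in 96-well plates. Step 2: add test compound at a single concentration. Step 3: incubate 48 h. Step 4: record percent growth.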 Active and inactive are the calls of the source. The calls were made as follows: active = growth percent below 10; inactive = the rest.

Key:
Test in all cases: NCI-60 one-dose screen, 48 h (100 = growth as untreated, 0 = no growth, -100 = all killed)
Conditions in all cases: 10 µM unless noted
NCI-H23 lung = tested on: NCI-H23 lung
NCI-H322M lung = tested on: NCI-H322M lung
HOP-62 NSCLC = tested on: HOP-62 NSCLC
NCI-H460 lung = tested on: NCI-H460 lung
HOP-92 NSCLC = tested on: HOP-92 NSCLC
NCI-H522 lung = tested on: NCI-H522 lung
A549/ATCC NSCLC = tested on: A549/ATCC NSCLC
786-0 renal = tested on: 786-0 renal
COLO 205 colon = tested on: COLO 205 colon
DU-145 prostate = tested on: DU-145 prostate
K-562 leukemia = tested on: K-562 leukemia
MALME-3M melanoma = tested on: MALME-3M melanoma
MDA-MB-231 breast = tested on: MDA-MB-231 breast
RXF 393 renal = tested on: RXF 393 renal
SF-268 CNS = tested on: SF-268 CNS
SF-295 CNS = tested on: SF-295 CNS
SF-539 CNS = tested on: SF-539 CNS
UACC-257 melanoma = tested on: UACC-257 melanoma
HCT-15 colon = tested on: HCT-15 colon
M14 melanoma = tested on: M14 melanoma

Measured: growth

O=C(Nc1nc2c(s1)CCc1c-2c(Br)n(Cc2ccccc2)c1Br)c1ccccc1
inactive: NCI-H23 lung 79.9% | NCI-H322M lung 58.9% | HOP-62 NSCLC 32.8% | NCI-H460 lung 40.8% | HOP-92 NSCLC 31.2% | NCI-H522 lung 61.9% | A549/ATCC NSCLC 67.2% | 786-0 renal 56.7% | COLO 205 colon 72.7% | DU-145 prostate 74.5% | K-562 leukemia 56.8% | MDA-MB-231 breast 36.6% | RXF 393 renal 36.6% | SF-268 CNS 60.7% | SF-295 CNS 62.5% | SF-539 CNS 18.1% | UACC-257 melanoma 64.9% | HCT-15 colon 81.6%
active: MALME-3M melanoma -16.2%

O=C(NC(=S)Nc1cccc(NC(=S)NC(=O)c2ccccc2)c1)c1ccccc1
active: NCI-H522 lung -9.46%
inactive: NCI-H23 lung 69.1% | NCI-H322M lung 89% | HOP-62 NSCLC 52.5% | NCI-H460 lung 46.4% | HOP-92 NSCLC 34.8% | A549/ATCC NSCLC 57.6% | 786-0 renal 76.5% | COLO 205 colon 56.5% | DU-145 prostate 77.5% | K-562 leukemia 68.7% | MALME-3M melanoma 55.3% | MDA-MB-231 breast 56.7% | RXF 393 renal 85.4% | SF-268 CNS 56.1% | SF-539 CNS 70% | UACC-257 melanoma 44.7% | M14 melanoma 73.5% | HCT-15 colon 73.5%

CCCC(c1nnnn1C1CCCCC1)N1CCN(C(=O)c2ccco2)CC1 (stereo unspecified)
inactive: NCI-H23 lung 71% | NCI-H322M lung 97.5% | HOP-62 NSCLC 79.2% | NCI-H460 lung 40.6% | HOP-92 NSCLC 47.6% | NCI-H522 lung 62.5% | A549/ATCC NSCLC 55.2% | 786-0 renal 74.9% | COLO 205 colon 73.4% | DU-145 prostate 69.7% | MALME-3M melanoma 53.2% | MDA-MB-231 breast 63.9% | RXF 393 renal 65.1% | SF-268 CNS 60.8% | SF-539 CNS 65.7% | UACC-257 melanoma 82.5% | M14 melanoma 30.5% | HCT-15 colon 45.5%
active: K-562 leukemia 9.87%

N#C/C(=C\c1c(-c2ccccc2)[nH]c2ccccc12)C(=O)c1ccccc1
inactive: NCI-H23 lung 47.9% | NCI-H322M lung 53.3% | HOP-62 NSCLC 43% | NCI-H460 lung 18.9% | HOP-92 NSCLC 77.5% | NCI-H522 lung 57.1% | A549/ATCC NSCLC 50.2% | 786-0 renal 50.1% | COLO 205 colon 25.6% | DU-145 prostate 31.7% | K-562 leukemia 21.6% | MALME-3M melanoma 70.9% | MDA-MB-231 breast 71.3% | SF-268 CNS 53.6% | SF-295 CNS 37.1% | SF-539 CNS 21.7% | UACC-257 melanoma 61.6% | M14 melanoma 37.6% | HCT-15 colon 42.1%

COC(=O)/C(CCC=C(C)C)=C1\[C@@H](OC(C)=O)C[C@@]2(C)[C@H]1C[C@@H](O)[C@H]1[C@@]3(C)CC[C@H](NC(=O)c4cnccn4)[C@@H](C)[C@@H]3CC[C@@]12C
inactive: NCI-H23 lung 103% | NCI-H322M lung 108% | HOP-62 NSCLC 102% | NCI-H460 lung 109% | HOP-92 NSCLC 100% | NCI-H522 lung 89.6% | A549/ATCC NSCLC 97.9% | 786-0 renal 92.2% | COLO 205 colon 110% | DU-145 prostate 93.7% | K-562 leukemia 85.5% | MALME-3M melanoma 100% | MDA-MB-231 breast 96.5% | RXF 393 renal 107% | SF-268 CNS 94.8% | SF-295 CNS 103% | SF-539 CNS 105% | UACC-257 melanoma 110% | M14 melanoma 99.8% | HCT-15 colon 96.3%

Nc1ccc(C2c3ccccc3Oc3ccccc32)cc1
inactive: NCI-H23 lung 99.1% | NCI-H322M lung 99.8% | HOP-62 NSCLC 91.8% | NCI-H460 lung 108% | HOP-92 NSCLC 93.4% | NCI-H522 lung 89.4% | A549/ATCC NSCLC 97.7% | 786-0 renal 105% | COLO 205 colon 105% | DU-145 prostate 106% | K-562 leukemia 82.3% | MALME-3M melanoma 106% | MDA-MB-231 breast 104% | SF-268 CNS 102% | SF-295 CNS 89% | SF-539 CNS 111% | UACC-257 melanoma 102% | M14 melanoma 107% | HCT-15 colon 99.2%

CCOC(=O)c1cc2c(n1Cc1cccc(OC)c1)-c1oncc1CCC2
active: COLO 205 colon -17.5% | MALME-3M melanoma -0.828% | SF-295 CNS 7.73% | SF-539 CNS 2.09%
inactive: NCI-H23 lung 36.4% | NCI-H322M lung 74.8% | HOP-62 NSCLC 39.9% | NCI-H460 lung 17.9% | HOP-92 NSCLC 67.4% | NCI-H522 lung 14.5% | A549/ATCC NSCLC 42.3% | 786-0 renal 51.7% | DU-145 prostate 23.3% | K-562 leukemia 10.8% | MDA-MB-231 breast 53.9% | RXF 393 renal 21.4% | SF-268 CNS 38.8% | UACC-257 melanoma 42.7% | HCT-15 colon 29.3%

COc1ccc(/C=C2\SC(=Nc3ccccc3)NC2=O)cc1
inactive: NCI-H23 lung 21.6%
active: NCI-H322M lung -53.9% | HOP-62 NSCLC -95.3% | NCI-H460 lung -79.4% | HOP-92 NSCLC -64.5% | NCI-H522 lung -85.6% | A549/ATCC NSCLC -74.8% | 786-0 renal -92.8% | COLO 205 colon -94.3% | DU-145 prostate -50.8% | K-562 leukemia -64.2% | MALME-3M melanoma -86% | MDA-MB-231 breast -83% | RXF 393 renal -95.5% | SF-268 CNS -82.5% | SF-539 CNS -96.2% | UACC-257 melanoma -91.8% | M14 melanoma -79.8% | HCT-15 colon -44.5%

O=C(c1ccccc1)N(CCc1ccc(Cl)cc1)C(=S)N(C(=O)c1ccccc1)c1ccccc1
inactive: NCI-H23 lung 92.7% | NCI-H322M lung 111% | HOP-62 NSCLC 118% | NCI-H460 lung 106% | HOP-92 NSCLC 71% | NCI-H522 lung 105% | A549/ATCC NSCLC 97.3% | 786-0 renal 97.6% | COLO 205 colon 150% | DU-145 prostate 83.9% | K-562 leukemia 58.3% | MDA-MB-231 breast 107% | SF-268 CNS 101% | SF-295 CNS 109% | SF-539 CNS 106% | UACC-257 melanoma 102% | M14 melanoma 113% | HCT-15 colon 93.8%

COc1ccc(-c2cn[nH]c2-c2ccc(OC)c(O)c2)cc1
inactive: NCI-H23 lung 92.8% | NCI-H322M lung 98.6% | HOP-62 NSCLC 66.4% | NCI-H460 lung 76.6% | HOP-92 NSCLC 61.5% | NCI-H522 lung 45.6% | A549/ATCC NSCLC 76% | 786-0 renal 92.5% | COLO 205 colon 116% | DU-145 prostate 96.9% | MALME-3M melanoma 98.6% | MDA-MB-231 breast 68.4% | SF-268 CNS 77.9% | SF-295 CNS 81.7% | SF-539 CNS 76.9% | UACC-257 melanoma 92.3% | M14 melanoma 64.2% | HCT-15 colon 50%

O=C(c1ccccc1)N(C(=S)NCCc1ccc(Cl)cc1)c1ccc(Cl)cc1
inactive: NCI-H23 lung 74.7% | NCI-H322M lung 75.9% | HOP-62 NSCLC 91.3% | NCI-H460 lung 80.1% | HOP-92 NSCLC 76.3% | NCI-H522 lung 92.1% | A549/ATCC NSCLC 82.4% | 786-0 renal 57.2% | COLO 205 colon 61.6% | DU-145 prostate 29.3% | MDA-MB-231 breast 91.7% | SF-268 CNS 33.2% | SF-295 CNS 68.3% | SF-539 CNS 36.9% | UACC-257 melanoma 71.2% | M14 melanoma 71.2% | HCT-15 colon 47.6%
active: K-562 leukemia 4.72%

CCCCc1c(CCC)c(=N)c2ccccc2n1C
inactive: NCI-H23 lung 99.2% | NCI-H322M lung 85.3% | HOP-62 NSCLC 78% | NCI-H460 lung 67.7% | HOP-92 NSCLC 48.2% | NCI-H522 lung 100% | A549/ATCC NSCLC 69.8% | 786-0 renal 73.8% | COLO 205 colon 70.5% | DU-145 prostate 79.9% | MDA-MB-231 breast 43.2% | RXF 393 renal 90.9% | SF-268 CNS 81.4% | SF-539 CNS 74.1% | UACC-257 melanoma 30.8% | M14 melanoma 55.3% | HCT-15 colon 44.5%
active: K-562 leukemia 8.23% | SF-295 CNS 9.89%

CN(CCc1ccccc1)C(=S)N(C(=O)c1ccc([N+](=O)[O-])cc1)c1ccc(Cl)cc1
inactive: NCI-H23 lung 97.5% | NCI-H322M lung 102% | HOP-62 NSCLC 102% | NCI-H460 lung 102% | HOP-92 NSCLC 67% | NCI-H522 lung 100% | A549/ATCC NSCLC 98.2% | 786-0 renal 88% | COLO 205 colon 109% | DU-145 prostate 73.1% | K-562 leukemia 40.6% | MDA-MB-231 breast 101% | SF-268 CNS 91.7% | SF-295 CNS 110% | SF-539 CNS 92.6% | UACC-257 melanoma 101% | M14 melanoma 94.8% | HCT-15 colon 83.9%

COc1ccc(C2NCCc3c2[nH]c2ccccc32)cc1CN1CCN(c2ccc(F)cc2)CC1 (stereo unspecified)
active: NCI-H460 lung 5.7% | HOP-92 NSCLC -18.7% | MDA-MB-231 breast -32.5% | RXF 393 renal -9.51% | SF-295 CNS -67.2% | UACC-257 melanoma -39.9% | M14 melanoma -30% | HCT-15 colon 8.26%
inactive: NCI-H23 lung 64.8% | NCI-H322M lung 78.5% | HOP-62 NSCLC 63.4% | NCI-H522 lung 40.8% | A549/ATCC NSCLC 63.7% | 786-0 renal 51% | COLO 205 colon 47.6% | DU-145 prostate 78.5% | K-562 leukemia 17% | SF-268 CNS 76.4% | SF-539 CNS 58.8%

O=C(O)c1cn(C2CC2)c2cc(N3CCN(C(=O)C[n+]4ccccc4)CC3)c(F)cc2c1=O
inactive: NCI-H23 lung 104% | NCI-H322M lung 105% | HOP-62 NSCLC 103% | NCI-H460 lung 106% | HOP-92 NSCLC 98.5% | NCI-H522 lung 93.4% | A549/ATCC NSCLC 99.1% | 786-0 renal 98.5% | COLO 205 colon 121% | DU-145 prostate 102% | MALME-3M melanoma 99.5% | MDA-MB-231 breast 105% | SF-268 CNS 95.3% | SF-295 CNS 101% | SF-539 CNS 95.1% | UACC-257 melanoma 101% | M14 melanoma 106% | HCT-15 colon 102%
